Screening data from PubChem BioAssay.
Sm TGR block: inhibitors of Schistosoma mansoni thioredoxin glutathione reductase. purified TGR, DTNB reduction, TNB absorbance 405 nm. hit rate 3% among 360,000. Q962Y6. Potency, µM (highest dose often 114 µM), inactives show at the highest dose activity change, negative = inhibition, hits mostly inhibitors; active = well fitted inhibition curve with a large enough effect; inconclusive = small, poorly fitted or top-dose-only effect; inactive = no such curve, though single readings can be large or run the other way; note: potency is the fitted concentration of half-maximal effect; % is set by controls: 0 for no effect and ±100 for the full control effect; nearly all actives have a fitted effect of over 60% in size
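TGR 20 nM + NADPH 100 uM (dispensed conc.), cpd preinc 15 min RT; start with NADPH (500 uM addition) then DTNB (15 mM addition). Kinetic TNB absorbance, 405 nm filter. Four-parameter Hill fit across titration.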
Shiga inhibitor: inhibitors of Shiga toxin in Vero cells | Vero cells, Shiga toxin protein synthesis inhibition reporter | inhibition, % at 38.7 µM | hit rate 9.2% among 290,000 | AID 2315; in the data active = inhibition mostly above about 28%, no sharp cut-off; inactive = mostly below about 43%; note: 0% is about no effect
CHX counter: affects cycloheximide protein synthesis inhibition readout, counter-screen; cell reporter, cycloheximide protein synthesis inhibition counterscreen; max response, %; hit rate 12% among 300,000; in the data active = max response mostly above about 13%, no sharp cut-off; inactive = mostly below about 14%; note: read at 38.3 µM for the half of the compounds with a filed dose; 0% is about no effect
FMDV inh: antivirals against foot and mouth disease virus; AID 1159524; FMDV antiviral cell-based qHTS; hit rate 1.2% among 410,000; Potency, µM (doses to about 57.9 µM), without a hit: at the highest dose activity change, negative = inhibition, actives largely listed as inhibitors; calls by dose curve; tested in HEK293T cells; note: read-out not given here; potency is the fitted concentration of half-maximal effect; % is set by controls: 0 for no effect and ±100 for the full control effect; nearly all actives have a fitted effect of over 45% in size
Starred values were filed as active, the others as inactive; u = inconclusive; x = no result shown; + = active, no number. Rows were chosen to be rich in hits. Some 12% of all compounds tested hit in one or more screens of this group.

SMILES	Sm TGR block	Shiga inhibitor	CHX counter	FMDV inh
CCOc1ccc(OCC)c(NC(=O)CSc2nc3cccnc3n2C)c1	-9%	-15	1	18µM*
O=C(CCCN1C(=O)c2ccccc2C1=O)Nc1sc2c(c1C(=O)NCc1ccco1)CCC2	40µM*	-1	1	-1%
O=C(Nc1ccccn1)C12CC3CC(CC(C3)C1)C2	20%	11	6	3%
CCOc1cc(/C=C2/C(=O)NC(=O)N(c3ccc(CC)cc3)C2=O)ccc1OC(=O)c1cccs1	35µM*	-4	-6	5%
O=C(NCc1ccc(F)cc1)C1CCN(C(=O)c2ccc(-n3ccc4ccccc43)s2)CC1	4%	x	x	-28%
CCN(CC)C(=O)c1ccc(NC(=O)c2cccc(F)c2)cc1	4%	72	35*	50%
S=C(NCc1ccccn1)Nc1cccc(Cl)c1	-21%	26	13*	95%
COc1ccc(Br)cc1CNC(=O)c1ccc(-n2c(C)cc3c2CCC(C)C3)cc1 (centres undefined)	-25%	x	x	-4%
COCCn1c(C)cc(C(=O)CSc2nnnn2C2CCCC2)c1C	-27%	x	x	13µM*
CCS(=O)(=O)c1ncc(Cl)c(C(=O)Nc2ccc(S(=O)(=O)N3CCC(C)CC3)cc2)n1	0.45µM*	-13	-1	14µM*
COc1ccc(C)cc1S(=O)(=O)Nc1cccc(-c2ccc(N3CCC(C)CC3)nn2)c1	3%	x	x	20%
COc1ccc2nc3sc(C(=O)N4CCN(C)CC4)cc3cc2c1	0%	20	15*	38%
CCc1cccc(NC(=O)CN2c3ccccc3S(=O)(=O)c3ccccc32)c1	-4%	x	x	-3%
Cc1nc2ccc(NC(=O)CCS(=O)(=O)c3ccccc3)cc2s1	0%	94*	47*	44%
CCCOc1ccc(C2C(C(=O)c3ccc(C)o3)=C(O)C(=O)N2CCN2CCOCC2)cc1OC (centres undefined)	40µM*	-14	1	17%
CCCCCOc1ccc(OC(=O)c2ccncc2)cc1	-26%	9	-4	26%
N#C/C(=C/c1ccc(N2CCCCCC2)o1)c1ccc(F)cc1	x	x	x	-17%
Cc1ccc(C)n1-c1ccc(C(=O)NCC2CCCO2)cc1 (centres undefined)	40µM*	28	-1	31%
COc1ccc(C(=O)NCC2CCCO2)cc1 (centres undefined)	0%	54*	36*	45%
COc1cccc(C(=O)OCC(=O)NCc2ccc3c(c2)OCO3)c1OC	x	x	x	-5%
COc1ccc(C)cc1NC(=O)Cn1c(=O)nc(-c2ccccc2F)c2cc(Cl)ccc21	3%	x	x	4%
N#Cc1c(-c2ccc(F)cc2)noc1N	-28%	23	6	5%
O=C(Nc1nc2ccccc2s1)c1ccc(F)cc1	24%	82*	32*	6%
CCS(=O)(=O)CCSc1nc2ccccc2o1	-11%	-10	-1	10%
COCn1c(-c2ccc(OC)cc2)nc2ccccc21	0%	+	51*	32%
SMILES	Sm TGR block	Shiga inhibitor	CHX counter	FMDV inh
S=C(NCCc1ccccc1)N/N=C/c1ccc(Cl)cc1	9%	14	11	2%
Cc1cc(NCc2ccccn2)n2ncc(-c3ccc(Cl)cc3)c2n1	12%	48*	29*	21%
CC(=O)Nc1ccc(SCc2c(C)noc2C)cc1	-6%	-5	-3	-17%
CCOC(=O)c1c(Oc2ccc(OC)cc2)nnc(-c2ccccc2)c1-c1ccccc1	14%	x	x	u
CCC(C(=O)N1CCN(c2cc(Cl)ccc2C)CC1)n1nc(C)n2c(cc3occc32)c1=O (centres undefined)	-1%	x	x	u
COc1ccc(C(=O)c2c(C)oc3ccc(O)cc23)cc1	0%	32*	29*	-27%
COc1cccc(C(=O)Nc2cc(-c3cn4cccnc4n3)ccc2C)c1OC	-4%	x	x	-12%
COc1ccc2nc(NC(=O)c3ccco3)sc2c1	-17%	60*	20*	-30%
C/C=C/C=C\C(=O)Nc1cccc(C2=NOC3(C2)C[C@@H](C(N)=O)N(C(=O)c2cc([N+](=O)[O-])cc([N+](=O)[O-])c2C)C3)c1 (some centres undefined)	2.8µM*	3	-1	-17%
COc1ccccc1NC(=O)C(=O)N/N=C(\C)CC(=O)Nc1ccc(OCc2ccccc2)cc1	0%	21	23	3%
CCOC(=O)CN(Cc1ccccc1)C(C(=O)NC1CCCCC1)c1ccc(C)cc1 (centres undefined)	2%	x	x	-1%
C=CCn1c(NCc2ccccc2)nc2ccccc21	0%	51	16*	7%
Cc1cc(C)c(S(=O)(=O)NCC(c2ccco2)N2CCOCC2)c(C)c1 (centres undefined)	2%	x	x	5%
C=CCn1cccc(C(=O)Nc2ccc(OCC)cc2)c1=O	4%	95*	35*	0%
CCOC(=O)C1CCCN(C(=O)c2ccc(S(=O)(=O)NCc3ccco3)cc2)C1 (centres undefined)	25µM*	x	x	-22%
